Values joined by “and” are separate entries in the source; they are usually repeats but may differ in a detail not shown here. Identical values can stand only once. Records with an inconclusive call do not appear. Active and inactive are the calls of the source. Rule for the calls: active = hit-call score of the fitted dose curve at least 0.9, where 1 is the maximum; inconclusive = response in the unintended direction; inactive = score below 0.9.

This passage reports outcome and AC50 results from PubChem BioAssay (EPA / NIEHS).

The target in experiment [1] is Estrogen receptor (Homo sapiens) (UniProt P03372). In words: OT_ER_ERaERa_1440: Odyssey Thera (OT) 24-hour HEK293T Protein-Complementation Assay for Estrogen Receptor-alpha/-alpha Homodimer (AID 2283349).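 Note: hits raise fluorescence above DMSO for agonists and antagonists alike.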 The method, boiled down:
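Cells (HEK293T) carrying the fragment-tagged ERα LBD (aa 310-547) pair are treated with chemical for 24 hours. Nuclear and/or cytoplasmic fluorescence is then quantified on a laser scanning cytometer. Activity is scored as signal gain against DMSO.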

Experiment [2] has the same target. Nature of the experiment: NVS_NR_hER: NovaScreen (NVS) Nuclear Receptor Binding Assay for human Estrogen Receptor (ER) (AID 2283348). The method, boiled down: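 MCF7-derived receptor extract, radiolabelled ligand, competitive displacement. Read: scintillation counts at 18 h. DMSO = negative control/baseline. Primary 25 uM duplicate; follow-up concentration–response.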

Experiment [3] has the same target. Nature of the experiment: OT_ER_ERaERa_0480: Odyssey Thera (OT) 8-hour HEK293T Protein-Complementation Assay for Estrogen Receptor-alpha/-alpha Homodimer (AID 2283351).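 Note: rise in fluorescence from reassembled reporter fragments on ERα LBD homodimer in nucleus or whole cell.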 The method, boiled down:
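Cells were treated for 8 hours, then imaged on a laser scanning plate cytometer. Complementation of reporter fragments fused to the human ERα ligand-binding domain (residues 310-547) in HEK293T gave fluorescence, and gain of signal over vehicle was fitted.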

Experiment [4] has as its target Androgen Receptor/SRC-1 Co-activator, AR (gene 367) (UniProt P10275). Nature of the experiment: OT_AR_ARSRC1_0960: Odyssey Thera (OT) 16-hour HEK293T Protein-Complementation Assay for Androgen Receptor/SRC-1 Co-activator (AID 2283353).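 Note: actives raise the signal above DMSO so potency reflects increased AR and SRC-1 complex.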 The method, boiled down:
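Stable HEK293T line carries AR and SRC-1 each linked to a Venus fragment; chemicals are applied for 16 h, cells imaged at two wavelengths, and the 488 nm nucleus/cytoplasm ratio is taken as the signal, rising relative to DMSO.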

For experiment [5] the target is unchanged. In words: OT_AR_ARSRC1_0480: Odyssey Thera (OT) 8-hour HEK293T Protein-Complementation Assay for Androgen Receptor/SRC-1 Co-activator (AID 2283354).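 Note: hits raise the complementation signal above DMSO so AC50 marks enhancers.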 The method, boiled down: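 Split-Venus PCA, stable HEK293T, AR/SRC-1 fusions; 8 h exposure. Readout: 488nm N/C fluorescence ratio, ≥400 cells/image; fitted upward vs DMSO baseline.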
In experiment [6] the target is chimpanzee Androgen Receptor (AR), AR (gene 747460) (UniProt O97775). In words: NVS_NR_cAR: NovaScreen (NVS) Nuclear Receptor Binding Assay for chimpanzee Androgen Receptor (AR) (AID 2283346).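 Note: a loss of bound radioligand signal versus DMSO counts as binding.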 The method, boiled down: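 Radioligand binding to chimpanzee AR expressed in Sf9/Sf21 cells, cell-free, measured 72 h after dosing by lysate-based scintillation counting. Loss of signal vs DMSO; initial duplicate screen at 25 uM, actives retested in concentration series.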
Chain of chimpanzee Androgen Receptor (AR), AR (gene 747460) (O97775 whole entry, looked up): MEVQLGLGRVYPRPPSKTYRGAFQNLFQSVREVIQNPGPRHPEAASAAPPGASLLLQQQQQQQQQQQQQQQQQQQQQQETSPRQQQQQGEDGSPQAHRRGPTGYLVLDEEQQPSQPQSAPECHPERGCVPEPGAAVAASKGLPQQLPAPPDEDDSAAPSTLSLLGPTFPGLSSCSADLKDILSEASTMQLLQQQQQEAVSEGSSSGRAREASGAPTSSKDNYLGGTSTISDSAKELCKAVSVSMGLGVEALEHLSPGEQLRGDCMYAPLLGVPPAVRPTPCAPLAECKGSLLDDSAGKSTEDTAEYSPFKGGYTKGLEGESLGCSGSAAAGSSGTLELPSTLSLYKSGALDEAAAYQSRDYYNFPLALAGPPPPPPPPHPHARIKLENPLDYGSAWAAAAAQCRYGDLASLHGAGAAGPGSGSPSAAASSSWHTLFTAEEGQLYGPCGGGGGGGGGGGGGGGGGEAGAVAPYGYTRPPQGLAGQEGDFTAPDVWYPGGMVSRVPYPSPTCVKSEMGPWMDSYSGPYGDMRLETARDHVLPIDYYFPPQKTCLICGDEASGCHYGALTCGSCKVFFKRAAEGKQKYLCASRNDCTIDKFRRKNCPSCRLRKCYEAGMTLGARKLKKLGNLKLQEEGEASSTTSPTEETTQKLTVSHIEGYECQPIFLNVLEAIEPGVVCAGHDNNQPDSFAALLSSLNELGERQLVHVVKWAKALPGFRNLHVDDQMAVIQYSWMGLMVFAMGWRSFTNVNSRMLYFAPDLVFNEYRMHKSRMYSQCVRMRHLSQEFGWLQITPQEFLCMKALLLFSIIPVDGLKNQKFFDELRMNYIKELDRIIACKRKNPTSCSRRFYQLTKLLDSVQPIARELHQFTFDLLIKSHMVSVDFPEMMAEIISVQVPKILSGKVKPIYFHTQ

In experiment [7] the target is rat Mineralocorticoid Receptor (MR), Nr3c2 (gene 25672) (UniProt P22199). Nature of the experiment: NVS_NR_rMR: NovaScreen (NVS) Nuclear Receptor Binding Assay for rat Mineralocorticoid Receptor (MR) (AID 2283355). The method, boiled down:
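Radioligand displacement, scintillation readout; tissue source adrenalectomized rat brain supernatant. Read 24 h post-dose. Screened in duplicate at 25 uM, DMSO negative control, controls on every plate; actives re-run in concentration series.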

Experiment [8] addresses Bile acid receptor (Homo sapiens) (UniProt Q96RI1). Nature of the experiment: NVS_NR_hFXR_Agonist: NovaScreen (NVS) Nuclear Receptor Binding Assay for human Farnesoid X Receptor Agonism (FXR) (AID 2283347). Here is the method:
NVS_NR_hFXR_Agonist is a biochemical, single-readout assay that uses extracted gene-proteins in a cell-free assay. Measurements were taken 1 hour after chemical dosing in a 384-well plate.NVS_NR_hFXR_Agonist is one of one assay component(s) measured or calculated from the NVS_NR_hFXR_Agonist assay. It is designed to make measurements of fluorescent resonance energy transfer, a form of binding reporter, as detected with fluorescent resonance energy transfer signals by Time-Resolved Fluorescence Resonance Energy Transfer (TR-FRET) technology.Data from the assay component NVS_NR_hFXR_Agonist was analyzed into 1 assay endpoint. This assay endpoint, NVS_NR_hFXR_Agonist, was analyzed in the positive analysis fitting direction relative to DMSO as the negative control and baseline of activity. Using a type of binding reporter, gain-of-signal activity can be used to understand changes in the binding as they relate to the gene NR1H4. Furthermore, this assay endpoint can be referred to as a primary readout, because the performed assay has only produced 1 assay endpoint. To generalize the intended target to other relatable targets, this assay endpoint is annotated to the nuclear receptor intended target family, where the subfamily is non-steroidal. […]

The target in experiment [9] is Estrogen receptor (Homo sapiens) + Estrogen receptor beta (Homo sapiens) (UniProt P03372+Q92731). Nature of the experiment: OT_ER_ERaERb_0480: Odyssey Thera (OT) 8-hour HEK293T Protein-Complementation Assay for Estrogen Receptor-alpha/-beta Heterodimer (AID 2283352). The method, boiled down: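 Human HEK293T cells were treated for 8 hours and receptor heterodimerisation was detected through reconstitution of a fluorescent reporter split between ER-alpha and ER-beta ligand-binding domains. Activity was analysed as gain of signal against DMSO.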
Chain of Estrogen receptor (Homo sapiens) + Estrogen receptor beta (Homo sapiens) (P03372 whole entry, looked up, the tested form may be a part): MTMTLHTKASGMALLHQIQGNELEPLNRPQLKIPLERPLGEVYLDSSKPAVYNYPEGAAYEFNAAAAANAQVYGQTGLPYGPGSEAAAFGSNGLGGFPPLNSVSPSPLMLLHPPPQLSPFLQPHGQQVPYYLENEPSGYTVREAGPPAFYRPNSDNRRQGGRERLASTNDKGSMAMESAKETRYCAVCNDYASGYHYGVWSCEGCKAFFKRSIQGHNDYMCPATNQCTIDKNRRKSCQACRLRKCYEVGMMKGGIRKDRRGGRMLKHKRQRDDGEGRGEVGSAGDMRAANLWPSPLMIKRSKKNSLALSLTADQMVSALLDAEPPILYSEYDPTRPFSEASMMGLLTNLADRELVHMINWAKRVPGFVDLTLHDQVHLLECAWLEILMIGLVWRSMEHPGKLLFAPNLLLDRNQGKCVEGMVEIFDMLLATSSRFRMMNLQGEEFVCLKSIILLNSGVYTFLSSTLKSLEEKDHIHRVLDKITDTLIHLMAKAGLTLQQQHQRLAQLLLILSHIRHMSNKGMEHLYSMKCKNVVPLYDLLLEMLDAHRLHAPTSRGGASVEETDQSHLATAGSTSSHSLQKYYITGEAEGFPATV
Chain of Estrogen receptor (Homo sapiens) + Estrogen receptor beta (Homo sapiens) (Q92731 whole entry, looked up, the tested form may be a part): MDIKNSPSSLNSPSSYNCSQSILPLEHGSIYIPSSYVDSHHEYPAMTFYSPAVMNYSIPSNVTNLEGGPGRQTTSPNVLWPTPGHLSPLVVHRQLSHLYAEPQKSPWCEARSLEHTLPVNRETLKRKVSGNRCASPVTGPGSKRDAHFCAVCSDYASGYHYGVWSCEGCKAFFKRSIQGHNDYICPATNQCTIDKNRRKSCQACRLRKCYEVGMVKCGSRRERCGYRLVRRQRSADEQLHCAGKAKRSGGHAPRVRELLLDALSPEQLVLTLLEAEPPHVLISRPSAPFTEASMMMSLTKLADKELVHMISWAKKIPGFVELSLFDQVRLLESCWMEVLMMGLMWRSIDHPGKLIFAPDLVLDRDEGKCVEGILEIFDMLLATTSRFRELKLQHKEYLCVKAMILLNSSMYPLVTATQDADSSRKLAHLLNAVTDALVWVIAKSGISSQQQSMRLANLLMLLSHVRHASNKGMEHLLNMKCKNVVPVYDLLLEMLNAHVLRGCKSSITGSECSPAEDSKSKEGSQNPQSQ

Chain of Androgen Receptor/SRC-1 Co-activator, AR (gene 367) (P10275 whole entry, looked up, the tested form may be a part): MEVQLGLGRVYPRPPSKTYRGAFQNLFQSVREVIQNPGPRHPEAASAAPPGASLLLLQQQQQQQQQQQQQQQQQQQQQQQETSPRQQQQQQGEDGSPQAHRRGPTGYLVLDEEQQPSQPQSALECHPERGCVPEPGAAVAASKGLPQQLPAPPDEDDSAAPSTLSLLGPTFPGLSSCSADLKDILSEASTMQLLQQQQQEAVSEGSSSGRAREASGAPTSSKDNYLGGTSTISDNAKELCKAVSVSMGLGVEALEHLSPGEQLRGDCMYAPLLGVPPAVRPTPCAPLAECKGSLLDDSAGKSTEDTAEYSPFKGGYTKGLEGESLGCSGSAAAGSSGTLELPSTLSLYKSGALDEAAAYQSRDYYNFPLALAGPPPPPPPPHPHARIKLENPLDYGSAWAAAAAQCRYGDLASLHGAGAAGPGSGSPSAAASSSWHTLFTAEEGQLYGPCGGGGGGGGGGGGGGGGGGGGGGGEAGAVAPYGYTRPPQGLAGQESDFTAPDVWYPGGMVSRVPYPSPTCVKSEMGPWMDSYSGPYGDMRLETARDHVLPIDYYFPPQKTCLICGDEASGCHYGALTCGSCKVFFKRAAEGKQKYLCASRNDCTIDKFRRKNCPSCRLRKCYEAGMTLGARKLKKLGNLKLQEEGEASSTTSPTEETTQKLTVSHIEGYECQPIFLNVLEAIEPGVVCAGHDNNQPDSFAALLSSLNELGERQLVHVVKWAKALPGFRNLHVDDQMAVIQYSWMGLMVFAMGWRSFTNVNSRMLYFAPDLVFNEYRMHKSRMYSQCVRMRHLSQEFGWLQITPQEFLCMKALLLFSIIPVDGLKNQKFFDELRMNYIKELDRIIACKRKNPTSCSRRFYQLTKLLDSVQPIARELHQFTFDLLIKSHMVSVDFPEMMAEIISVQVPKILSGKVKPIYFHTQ
Chain of Estrogen receptor (Homo sapiens) (P03372 whole entry, looked up, the tested form may be a part): as the sequence (P03372 whole entry, looked up, the tested form may be a part) above
Chain of rat Mineralocorticoid Receptor (MR), Nr3c2 (gene 25672) (P22199 whole entry, looked up): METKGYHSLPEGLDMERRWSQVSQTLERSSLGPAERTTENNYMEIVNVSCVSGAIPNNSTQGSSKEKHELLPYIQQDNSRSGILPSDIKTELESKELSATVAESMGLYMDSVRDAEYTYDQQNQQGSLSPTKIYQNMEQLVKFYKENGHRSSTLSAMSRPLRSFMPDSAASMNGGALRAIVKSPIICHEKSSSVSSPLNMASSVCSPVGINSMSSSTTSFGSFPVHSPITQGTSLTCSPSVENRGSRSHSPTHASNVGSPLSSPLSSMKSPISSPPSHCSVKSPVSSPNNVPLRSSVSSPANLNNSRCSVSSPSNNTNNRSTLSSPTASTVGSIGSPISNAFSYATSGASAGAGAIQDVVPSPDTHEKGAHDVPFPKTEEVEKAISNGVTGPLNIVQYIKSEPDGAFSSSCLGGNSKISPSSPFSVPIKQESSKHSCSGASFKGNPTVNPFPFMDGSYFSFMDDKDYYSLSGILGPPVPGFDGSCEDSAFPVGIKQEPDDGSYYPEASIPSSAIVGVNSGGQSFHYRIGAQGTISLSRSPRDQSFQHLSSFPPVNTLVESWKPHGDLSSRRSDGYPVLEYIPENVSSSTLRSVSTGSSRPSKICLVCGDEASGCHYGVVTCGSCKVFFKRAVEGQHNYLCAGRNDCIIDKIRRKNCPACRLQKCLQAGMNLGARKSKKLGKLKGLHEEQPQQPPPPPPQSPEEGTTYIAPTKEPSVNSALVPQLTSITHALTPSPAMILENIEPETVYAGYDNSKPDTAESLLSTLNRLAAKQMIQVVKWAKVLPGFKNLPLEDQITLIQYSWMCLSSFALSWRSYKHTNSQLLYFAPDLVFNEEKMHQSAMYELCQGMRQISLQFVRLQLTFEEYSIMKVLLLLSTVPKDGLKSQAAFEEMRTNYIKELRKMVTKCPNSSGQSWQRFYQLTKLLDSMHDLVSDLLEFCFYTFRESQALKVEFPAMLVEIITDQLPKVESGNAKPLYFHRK
Chain of Bile acid receptor (Homo sapiens) (Q96RI1 whole entry, looked up): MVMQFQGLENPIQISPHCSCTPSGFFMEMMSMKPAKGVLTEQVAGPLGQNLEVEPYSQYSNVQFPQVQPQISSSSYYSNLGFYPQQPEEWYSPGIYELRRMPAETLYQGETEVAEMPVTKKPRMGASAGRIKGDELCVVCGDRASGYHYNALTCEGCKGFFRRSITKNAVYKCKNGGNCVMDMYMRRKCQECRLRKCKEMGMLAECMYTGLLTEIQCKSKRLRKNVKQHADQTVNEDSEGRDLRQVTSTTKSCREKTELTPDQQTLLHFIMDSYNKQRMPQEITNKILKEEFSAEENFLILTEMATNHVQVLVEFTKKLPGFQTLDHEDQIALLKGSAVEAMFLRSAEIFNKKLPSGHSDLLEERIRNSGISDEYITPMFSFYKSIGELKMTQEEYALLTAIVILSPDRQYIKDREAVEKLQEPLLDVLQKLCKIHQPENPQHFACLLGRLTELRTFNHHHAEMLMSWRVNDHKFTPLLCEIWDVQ

For `Cl/C=C/Cl`, the molecule was classed as inactive in [1].

On to `BrCCBr`, for which the result in experiment [2] and in experiment [1] was inactive.

As to `O=C(Cc1ccccc1)c1ccccc1`, the outcome in experiment [2], in experiment [1] and in [3] was inactive.

Turning to `CCCCCCCCSC(=O)Oc1cc(Cl)nnc1-c1ccccc1`, the outcome in experiment [1] was inactive.

In the case of `O=C1CCCN1`, the result in [2], in experiment [1] and in experiment [3] was inactive.

Take `CC(C)(C)c1cc(O)ccc1O`: the molecule was called inactive in experiment [2] and in experiment [1].

Regarding `COP(=O)(OC)O/C(=C\Cl)c1cc(Cl)c(Cl)cc1Cl`, the outcome in experiment [2], in experiment [1], in experiment [3] and in experiment [5] was inactive. In experiment [4], the AC50 is 67.5 µM (active).

As to `CCOC(=O)/C=C(C)/C=C/C[C@@H](C)CCCC(C)C`, the call in experiment [2] was inactive.

As for `CC(=O)C=C(C)C`, the AC50 in experiment [1] is 26.6 µM (active).

As to `COc1cc(-c2ccc(N)c(OC)c2)ccc1N`, the AC50 in [6] is 18.5 µM (active) and 25 µM (active). Besides, the result in [7] was inactive.

As to `CCC(C)(C)c1ccc(O)c(C(C)(C)CC)c1`, the molecule was classed as inactive in [8], in experiment [2], in experiment [1] and in experiment [3].

`COP(=S)(OC)Oc1cc(Cl)c(Br)cc1Cl`: in [2], the molecule was called inactive.

With `CC(C)(OO)c1ccccc1`, the outcome in experiment [2] and in experiment [1] was inactive.

Regarding `C=CC(=O)OCCCCCC(C)C`, the molecule was called inactive in experiment [2], in [1], in [3], in experiment [9], in [4] and in experiment [5].

With `C1CCC(NC2CCCCC2)CC1`, in [1], the call was inactive.

Regarding `O=C(CCl)CCl`, the result in experiment [2] was inactive.

With `CCC1(c2ccc(N)cc2)CCC(=O)NC1=O` (centres undefined), the call in experiment [2], in experiment [1], in experiment [4] and in experiment [5] was inactive.

As to `COC(=O)c1sccc1S(=O)(=O)NC(=O)Nc1nc(C)nc(OC)n1`, the molecule was classed as inactive in [2], in experiment [1], in experiment [3] and in experiment [9].

Regarding `COc1ccc(C=O)cc1`, the molecule was classed as inactive in [1].

Consider `CNC`, for which the molecule was classed as inactive in experiment [1].

As for `O=C(Nc1ccc2[nH]ccc2c1)c1cc2cc(F)ccc2n1Cc1cccc(F)c1`, the result in [2], in [1] and in [3] was inactive.

For `O=c1[nH]c(=O)[nH]c(=O)[nH]1`, the result in experiment [4] and in experiment [5] was inactive.

Turning to `C=CC#N`, the result in [1] and in experiment [9] was inactive.

`O=C1C(Cl)=C(Cl)C(=O)c2ccccc21`: the AC50 in experiment [1] and in [3] was 11.9 µM (active) throughout.

Take `O=[N+]([O-])c1ccc(O)c([N+](=O)[O-])c1`: the molecule was classed as inactive in experiment [1], in experiment [3], in experiment [9], in experiment [4] and in [5].

As to `ClC1(Cl)C2(Cl)C3(Cl)C4(Cl)C(Cl)(Cl)C5(Cl)C3(Cl)C1(Cl)C5(Cl)C24Cl` (centres undefined), the call in experiment [1], in experiment [4] and in experiment [5] was inactive.

For `CC(C)OC(=O)Nc1ccccc1`, the molecule was classed as inactive in [1] and in [3].

In the case of `CC(C)c1cccc(C(C)C)c1O`, the outcome in experiment [1], in [9], in [4] and in experiment [5] was inactive.

Regarding `O=C(NCO)NCO`, the molecule was called inactive in [1] and in [3].

On to `Clc1nc(Cl)nc(Cl)n1`, for which the call in [1] and in experiment [3] was inactive.

For the molecule `c1cc[c]([Hg][c]2ccccc2)cc1`, the outcome in [1] was inactive. Moreover, the figures for the AC50 in experiment [4] and in experiment [5] were 41.9 µM (active) and 32.2 µM (active), respectively.

As to `C=C(C)C#N`, the outcome in experiment [1] and in experiment [9] was inactive.

With `Cc1ccc2ccccc2c1C`, the molecule was called inactive in [1], in experiment [9], in experiment [4] and in [5].

For `CCC(=O)C(CC(C)N(C)C)(c1ccccc1)c1ccccc1` (centres undefined), the outcome in experiment [1], in experiment [9] and in [4] was inactive.

Regarding `OCC(O)CCl` (centres undefined), the outcome in [1] and in [3] was inactive.

With `CC(=O)c1cc(C(C)(C)C)cc2c1CCC2(C)C`, the outcome in experiment [1] was inactive.

In the case of `CC1(C)Cc2cccc(O)c2O1`, the outcome in [1] and in experiment [9] was inactive.

`C=CCc1ccc(OC)cc1`: the call in [5] was inactive.

Consider `Cn1sc(Cl)cc1=O`, for which the molecule was classed as inactive in [1] and in experiment [9].

As for `CC(C#N)CCC#N` (centres undefined), the molecule was called inactive in experiment [1] and in experiment [9].

With `CC(C)(C)CC(C)(C)c1ccc(O)cc1`, in experiment [7], the result was inactive.

Consider `COP(=O)(OC)OC`, for which the result in [1] and in experiment [4] was inactive.

Turning to `O=S(=O)(c1ccc(Cl)cc1)c1ccc(Cl)cc1`, the molecule was called inactive in experiment [1] and in [9].

Regarding `CCOP(=S)(OCC)Oc1nc(Cl)c(Cl)cc1Cl`, the AC50 in experiment [1] was 70.6 µM (active); in experiment [3] it was 71.3 µM (active); in experiment [9] it was 50 µM (active); in [5], 78.9 µM (active).

Consider `N#CN=C(N)N`, for which the result in experiment [1] and in experiment [9] was inactive.

With `COc1ccc(C=O)cc1OC`, in experiment [1], the molecule was classed as inactive.

For `NC(=O)O`, the molecule was classed as inactive in experiment [1] and in [3].

As for `OCc1ccco1`, the outcome in experiment [1] and in experiment [9] was inactive.

Consider `[O-][Cl+2]([O-])O`, for which the outcome in experiment [1] and in experiment [9] was inactive.

For `CCCCOCCOC(C)=O`, in experiment [1], the call was inactive.

For orientation: AC50 means the midpoint of the concentration-response curve, whichever way the signal moves.
